Shown are actives, neighbours in structure and some others; about 19% of the full set was active somewhere.
IL-1B inflam inh = blocks inflammasome-driven IL-1 beta release; THP-1 LPS/ATP IL-1B secretion, AlphaLISA, 16 h; active compounds read low; activity change, % at 57.5 µM; AID 743279; 360,000 compounds, 4.7% hits; in the data active = activity change below about -50%; inconclusive = mostly about -30% to -49%
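Secreted IL-1B measured by AlphaLISA bead assay after 16 h compound exposure of THP-1 cells; compounds (final up to 57.5 uM) added 1 h before LPS (250 ng/mL) and ATP (1.25 mM) stimulation; lower signal means less secretion.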
HT1080-NT tox = kills 2HG-producing HT-1080-NT fibrosarcoma cells; HT-1080-NT fibrosarcoma viability, CellTiter-Glo ATP luminescence, 48 h; AID 686970; 360,000 compounds, 1.6% hits; Potency, µM (series often up to 46.1 µM), for the others: top-dose activity, negative = less viability, actives largely listed as cytotoxic;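 also: NT is the 2HG producing partner of a matched IDH1 knockdown line; potency is read from the fitted curve at half-maximal effect; 0% = DMSO-treated cells and -100% = media-only wells without cells; nearly all actives have a fitted effect of over 55% in size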
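Read-out is CellTiter-Glo luminescence after 10 minutes at room temperature, following 48 hours' compound treatment of HT-1080-NT cells (750 cells/well, RPMI, 5% FBS, 37 degrees C).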
TDP1 cell noCPT = qHTS for Inhibitors of human tyrosyl-DNA phosphodiesterase 1 (TDP1): qHTS in cells in absence of CPT | DT40 Tdp1-/- hTDP1 cells, no CPT, ATP luminescence, 48 h | Potency, µM (titrated, usually from 46.2 µM), for inactives: at the top dose activity change, negative = growth inhibition, most hits filed as inhibitors | 420,000 compounds, 15% hits | AID 686978, 2013; also: potency is read from the fitted curve at half-maximal effect; nearly all actives have a fitted effect of over 55% in size
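Growth kinetics read by CellTiter-Glo luminescence after ≥48 hr at 37 °C. Cells: DT40 Tdp1-/- stably carrying human TDP1, 400 per well, compound exposure in the absence of CPT (DMSO vehicle).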
ELG1 repair inh = inhibitors of ELG1-dependent DNA repair in HEK293T cells; HEK293T ELG1-luciferase reporter, luminescence, 16 h; DNA damage induced by 5-fluorouridine; Potency, µM (series often up to 46.1 µM), without a hit: top-dose activity change, negative = inhibition, usual class: inhibitors; 330,000 compounds, 2.3% hits; also: potency is read from the fitted curve at half-maximal effect; nearly all actives have a fitted effect of over 55% in size
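Reporter activity after DNA damage by 5-fluorouridine is monitored. Compound-treated cells incubate 16 hr at 37 °C, then ONE-Glo is added for 30 min before luminescence reading.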
DT40 TDP1 CPT = growth inhibition of DT40 Tdp1-/-;hTDP1 cells with camptothecin (screen for TDP1 inhibitors). chicken DT40 Tdp1-/-;hTDP1 cells + 20 nM CPT, ATP luminescence, 48 h. Potency, µM (titrated, usually from 46.2 µM), for inactives: at the top dose activity change, negative = growth inhibition, usual class: inhibitors. 420,000 compounds, 12% hits; also: potency is read from the fitted curve at half-maximal effect; nearly all actives have a fitted effect of over 55% in size
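Chicken DT40 Tdp1-/- cells stably complemented with human TDP1 were seeded at 400 cells/well in medium containing 20 nM camptothecin, exposed to pin-transferred compounds, and grown at 37 °C for at least 48 hr. Viability was read as ATP luminescence.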
HT1080 IDH1KD tx = HT-1080 IDH1 knockdown cell toxicity (counter line); HT-1080 IDH1 knockdown viability, ATP luminescence, 48 h; Potency, µM (top dose mostly 46.1 µM), inactives show at the highest dose activity, negative = toxicity, usual class: cytotoxic; 360,000 compounds, 2% hits;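 also: potency is read from the fitted curve at half-maximal effect; 0% = DMSO wells and -100% = cell-free medium wells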
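% activity derives from luminescence (CellTiter-Glo), normalised to DMSO and no-cell wells. HT-1080-IDH1KD cells, 750/well, had 48 h compound exposure at 37 °C.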
Starred values were filed as active, the others as inactive; [ ] = remark or other dose. Unless noted, calls follow the shape of the dose curve; as a rule, active = well fitted curve in the direction sought with a large enough effect; inconclusive = small, poorly fitted or top-dose-only effect, or another doubt; inactive = no such curve, though single readings can be large; an effect the other way counts as inactive or inconclusive. Unless noted, % is scaled to controls: 0 for no effect and ±100 for the full control effect.

For CCOC(=O)C1CCCN(C(=O)CN2C(=O)c3ccccc3C2=O)C1 (centres undefined) the results were IL-1B inflam inh 8, HT1080-NT tox -1%, TDP1 cell noCPT 1%, ELG1 repair inh 5%, DT40 TDP1 CPT -5% and HT1080 IDH1KD tx 0%.
For COc1cccc(-n2c(=O)c3sc4ccccc4c3n(CC(=O)NC3CCCCC3)c2=O)c1 the results were TDP1 cell noCPT inconclusive and DT40 TDP1 CPT -15%.
CC1CCN(Cc2c(C(=O)N/N=C/c3cc(Cl)ccc3O)nnn2-c2nonc2N)CC1 was read as IL-1B inflam inh 103, HT1080-NT tox inconclusive, TDP1 cell noCPT 5.8µM*, ELG1 repair inh 2.1µM*, DT40 TDP1 CPT 4.6µM* and HT1080 IDH1KD tx 4.1µM*.
`Cn1c(/C=N/Nc2nc3ccccc3[nH]2)nc2ccccc21` gave IL-1B inflam inh 8, HT1080-NT tox -30%, TDP1 cell noCPT 29µM*, ELG1 repair inh inconclusive, DT40 TDP1 CPT inconclusive and HT1080 IDH1KD tx inconclusive.
CCN(CC)S(=O)(=O)c1ccc2c(c1)N(CC(=O)NCc1ccc(F)cc1)C(=O)CO2 was read as TDP1 cell noCPT -17% and DT40 TDP1 CPT -19%.
For Cc1cccc2cc(CN(Cc3cccnc3)C(=O)c3ccccc3F)c(Cl)nc12 the results were IL-1B inflam inh -7, HT1080-NT tox -4%, TDP1 cell noCPT inconclusive, ELG1 repair inh inconclusive, DT40 TDP1 CPT inconclusive and HT1080 IDH1KD tx 2%.
Screening O=C(NCc1ccccc1CN1CCCC1)c1ccc(Cl)c(S(=O)(=O)N2CCCC2)c1 returned IL-1B inflam inh -23, HT1080-NT tox -5%, TDP1 cell noCPT inconclusive, ELG1 repair inh 7%, DT40 TDP1 CPT inconclusive and HT1080 IDH1KD tx -13%.
COc1ccc(-c2nnn(CC(=O)N(Cc3cccs3)C(C)C(=O)NC3CCCC3)n2)cc1OC (centres undefined) was read as IL-1B inflam inh -15, HT1080-NT tox -28%, TDP1 cell noCPT inconclusive, ELG1 repair inh inconclusive, DT40 TDP1 CPT 29µM* and HT1080 IDH1KD tx inconclusive.
`O=C(CCl)N(CCCNC(=O)C(F)(F)F)c1ccc([N+](=O)[O-])cc1` gave IL-1B inflam inh -101*, HT1080-NT tox 21µM*, TDP1 cell noCPT 6.5µM*, ELG1 repair inh 0%, DT40 TDP1 CPT 2.6µM* and HT1080 IDH1KD tx 7.3µM*.
For COc1cccc(CNC(=O)C2CCCN(S(=O)(=O)c3cn(C)cn3)C2)c1 (centres undefined) the results were TDP1 cell noCPT -11% and DT40 TDP1 CPT -2%.
`O=C(NC(=S)NN1CCCCC1c1cccnc1)c1ccc(Br)cc1` (centres undefined) gave IL-1B inflam inh -55*, HT1080-NT tox -15%, TDP1 cell noCPT -22%, ELG1 repair inh inconclusive, DT40 TDP1 CPT -17% and HT1080 IDH1KD tx -2%.
`CCOCCc1nn2c(=O)cc(COC(=O)c3ccc(NC(=O)C(C)(C)C)cc3)nc2s1` gave TDP1 cell noCPT 13µM* and DT40 TDP1 CPT 16µM*.
For CCN1CCN(C(=O)c2cc(COc3ccc(F)c(F)c3)on2)[C@@H](C)C1=O the results were IL-1B inflam inh 44, HT1080-NT tox 0%, TDP1 cell noCPT 21µM*, DT40 TDP1 CPT 15µM* and HT1080 IDH1KD tx 0%.
`Cc1cc(OCC(=O)Nc2sc3c(c2C#N)CCC(C)C3)ccc1Cl` (centres undefined) gave TDP1 cell noCPT inconclusive and DT40 TDP1 CPT -29%.
For COc1ccccc1NC(=O)c1ccccc1NC(=O)c1cccs1 the results were IL-1B inflam inh -16, HT1080-NT tox 0%, TDP1 cell noCPT inconclusive, ELG1 repair inh 11%, DT40 TDP1 CPT 23µM* and HT1080 IDH1KD tx -9%.
CC(C)CCNC(=O)C1CCN(c2nc3ccccc3o2)CC1 was read as IL-1B inflam inh 16, HT1080-NT tox -9%, TDP1 cell noCPT -17%, ELG1 repair inh inconclusive, DT40 TDP1 CPT inconclusive and HT1080 IDH1KD tx -29%.
